From the supplement of paper PMC12350171
Where a name gives a salt, the structure may show the parent alone.

Key:
Details in all cases: 20 µM
[1] = tested on: Salmonella enterica typhimurium; experiment: growth AUC normalised to DMSO control (fraction of control); higher = less growth inhibition, active = hit call of the paper
Method in brief: (§1)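 Pathogens passaged twice anaerobically were inoculated at a starting OD578 of 0.01 into pre-reduced mGAM plates with drug at 20 μM and 1% DMSO, sealed with breathable membranes. Haemophilus parainfluenzae medium was supplemented with hemin and NAD. OD578 was read hourly for 24 h, with three biological replicates. Growth-curve AUC was computed by the trapezoidal rule up to the exponential-to-stationary transition and normalised to DMSO controls on the same plate.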

Shigella flexneri = experiment: as above
Method in brief: as §1

Vibrio cholerae = experiment: as above
Method in brief: as §1

[2] = tested on: Yersinia pseudotuberculosis; experiment: as above
Method in brief: as §1

P. vulgatus RND KO = experiment: growth AUC normalised to DMSO control (median) (fraction of control); higher = less growth inhibition, active = hit call of the paper
Method in brief: (§2)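 Area under the growth curve, calculated by the trapezoidal rule up to entry into stationary phase, was normalised to vehicle wells on the same plate. Strains had been passaged twice overnight without oxygen and then grown in mGAM in 96-well plates from OD578 0.01, each with an approved-drug library compound at 20 μM in 1% DMSO. OD578 was read hourly over 24 h in an anaerobic incubator, and the median of three biological replicates is given.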

P. vulgatus WT = experiment: as above
Method in brief: as §2

[3] = tested on: S. enterica typhimurium WT; experiment: as above
Method in brief: as §2

[4] = tested on: S. enterica typhimurium tolC KO; experiment: as above
Method in brief: as §2

Measured: growth AUC normalised to DMSO control
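Throughout, for growth AUC normalised to DMSO control (median): active when median AUC fell below 0.1.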

CCCOc1ccc(C(=O)OCCN(CC)CC)cc1N [Proparacaine hydrochloride]
inactive: [1] 1 | Shigella flexneri 1.02 | Vibrio cholerae 1.08 | [2] 1 | P. vulgatus RND KO 1.03 | P. vulgatus WT 1.05 | [3] 1.01 | [4] 1.01

Cc1ncc(CO)c(CO)c1O [Pyridoxine hydrochloride]
inactive: [1] 0.992 | Shigella flexneri 1.01 | Vibrio cholerae 0.996 | [2] 1 | P. vulgatus RND KO 1.01 | P. vulgatus WT 1.01 | [3] 1.01 | [4] 0.992

CC(c1cc2ccccc2s1)N(O)C(N)=O (stereo not given) [Zileuton]
inactive: [1] 0.987 | Shigella flexneri 0.986 | Vibrio cholerae 1 | [2] 0.931 | P. vulgatus RND KO 1.01 | P. vulgatus WT 0.985 | [3] 1 | [4] 0.993

CCN1CCC[C@H]1CNC(=O)c1c(O)c(Cl)cc(Cl)c1OC [Raclopride]
inactive: [1] 1 | Shigella flexneri 0.983 | Vibrio cholerae 0.985 | [2] 0.951 | P. vulgatus RND KO 1.04 | P. vulgatus WT 1.04 | [3] 0.994 | [4] 1

CN1CCC[C@@H]1CCO[C@](C)(c1ccccc1)c1ccc(Cl)cc1 [Clemastine fumarate]
inactive: [1] 0.999 | Shigella flexneri 0.969 | Vibrio cholerae 0.926 | [2] 1.02 | P. vulgatus RND KO 0.944 | P. vulgatus WT 0.947 | [3] 0.998 | [4] 0.925

CC(=O)Oc1ccccc1C(=O)O [Acetylsalicylic acid]
inactive: [1] 1.04 | Shigella flexneri 1.04 | Vibrio cholerae 1.09 | [2] 1.02 | P. vulgatus RND KO 1.01 | P. vulgatus WT 1.01 | [3] 1.01 | [4] 1.01

CC(C(=O)O)c1ccc2c(c1)Cc1cccnc1O2 (stereo not given) [Pranoprofen]
inactive: [1] 0.999 | Shigella flexneri 0.976 | Vibrio cholerae 0.993 | [2] 1.01 | P. vulgatus RND KO 1.04 | P. vulgatus WT 1.04 | [3] 1.01 | [4] 1

COCCOC(=O)C1=C(C)NC(C)=C(C(=O)OC/C=C/c2ccccc2)C1c1cccc([N+](=O)[O-])c1 (stereo not given) [Cilnidipine]
inactive: [1] 1.01 | Shigella flexneri 1.01 | Vibrio cholerae 1.03 | [2] 0.976 | P. vulgatus RND KO 0.989 | P. vulgatus WT 0.98 | [3] 1.01 | [4] 1.01

COc1ccc(Cl)cc1C(=O)NCCc1ccc(S(=O)(=O)NC(=O)NC2CCCCC2)cc1 [Glibenclamide]
inactive: [1] 0.984 | Shigella flexneri 1.02 | Vibrio cholerae 1.03 | [2] 1.01 | P. vulgatus RND KO 0.953 | P. vulgatus WT 0.956 | [3] 1.01 | [4] 1

CC(C)/N=c1\cc2n(-c3ccc(Cl)cc3)c3ccccc3nc-2cc1Nc1ccc(Cl)cc1 [Clofazimine]
inactive: [1] 0.99 | Shigella flexneri 0.996 | Vibrio cholerae 1 | [2] 1.03 | [3] 0.972 | [4] 1.02
active: P. vulgatus RND KO 0.0291 | P. vulgatus WT 0.0974

N=C(N)NCC1COC2(CCCCC2)O1 (stereo not given) [Guanadrel sulfate]
inactive: [1] 0.979 | Shigella flexneri 0.964 | Vibrio cholerae 0.983 | [2] 0.985 | P. vulgatus RND KO 0.965 | P. vulgatus WT 0.969 | [3] 0.994 | [4] 0.99

CC(=O)CCCCn1c(=O)c2c(ncn2C)n(C)c1=O [Pentoxifylline]
inactive: [1] 1 | Shigella flexneri 0.979 | Vibrio cholerae 0.967 | [2] 0.989 | P. vulgatus RND KO 0.983 | P. vulgatus WT 0.99 | [3] 1 | [4] 0.987

CC1(C)O[C@@H]2C[C@H]3[C@@H]4C[C@H](F)C5=CC(=O)C=C[C@]5(C)[C@@]4(F)[C@@H](O)C[C@]3(C)[C@]2(C(=O)CO)O1 [Fluocinolone acetonide]
inactive: [1] 1 | Shigella flexneri 1.01 | Vibrio cholerae 1.02 | [2] 1 | P. vulgatus RND KO 0.975 | P. vulgatus WT 0.967 | [3] 1 | [4] 0.993

O=S(=O)(O)c1cc(O)ccc1O [Ethamsylate diethylammonium salt]
inactive: [1] 1 | Shigella flexneri 0.998 | Vibrio cholerae 0.999 | [2] 1.01 | P. vulgatus RND KO 0.99 | P. vulgatus WT 0.994 | [3] 1 | [4] 0.999

Cn1c(=O)c2c(ncn2CCO)n(C)c1=O [Etofylline]
inactive: [1] 0.998 | Shigella flexneri 0.993 | Vibrio cholerae 1.01 | [2] 1.01 | P. vulgatus RND KO 0.998 | P. vulgatus WT 1.02 | [3] 0.999 | [4] 0.993

CC(=O)c1ccc2c(c1)N(CCCN(C)C)c1ccccc1S2 [Acetopromazine maleate salt]
inactive: [1] 1 | Shigella flexneri 1 | Vibrio cholerae 0.888 | [2] 0.949 | P. vulgatus RND KO 0.984 | P. vulgatus WT 0.963 | [3] 1 | [4] 0.969

CC(C(=O)O)c1ccc(C(=O)c2ccccc2)s1 (stereo not given) [Tiaprofenic acid]
inactive: [1] 1 | Shigella flexneri 1.01 | Vibrio cholerae 0.978 | [2] 1.01 | P. vulgatus RND KO 1.02 | P. vulgatus WT 1.05 | [3] 1 | [4] 0.992

CC(C)(C)NCC(O)c1cc(O)cc(O)c1 (stereo not given) [Terbutaline hemisulfate]
inactive: [1] 1.02 | Shigella flexneri 1.03 | Vibrio cholerae 1.07 | [2] 1 | P. vulgatus RND KO 1.06 | P. vulgatus WT 1.06 | [3] 1.01 | [4] 1.01

CCOC(=O)C(C)(C)Oc1ccc(Cl)cc1 [Clofibrate]
inactive: [1] 1.03 | Shigella flexneri 1.01 | Vibrio cholerae 1.03 | [2] 1.02 | P. vulgatus RND KO 1.03 | P. vulgatus WT 1.04 | [3] 1 | [4] 0.991

C[n+]1ccccc1/C=N/O [Pralidoxime chloride]
inactive: [1] 0.998 | Shigella flexneri 1.01 | Vibrio cholerae 0.971 | [2] 1.01 | P. vulgatus RND KO 1.01 | P. vulgatus WT 1 | [3] 1.01 | [4] 1

CN(Cc1ccc(C(C)(C)C)cc1)Cc1cccc2ccccc12 [Butenafine hydrochloride]
inactive: [1] 0.974 | Shigella flexneri 0.968 | Vibrio cholerae 0.926 | [2] 0.99 | P. vulgatus RND KO 0.967 | P. vulgatus WT 0.96 | [3] 0.995 | [4] 0.957

COc1cc(N)c(Cl)cc1C(=O)NC1CCN(Cc2ccccc2)CC1 [Clebopride maleate]
inactive: [1] 0.996 | Shigella flexneri 0.998 | Vibrio cholerae 0.995 | [2] 1 | P. vulgatus RND KO 0.987 | P. vulgatus WT 0.999 | [3] 0.998 | [4] 1

CNCCC=C1c2ccccc2C=Cc2ccccc21 [Norcyclobenzaprine]
inactive: [1] 0.983 | Shigella flexneri 0.935 | Vibrio cholerae 0.888 | [2] 0.996 | P. vulgatus RND KO 0.943 | P. vulgatus WT 0.926 | [3] 0.994 | [4] 0.968

OC(CCN1CCCC1)(c1ccccc1)C1CCCCC1 (stereo not given) [Procyclidine hydrochloride]
inactive: [1] 0.975 | Shigella flexneri 0.953 | Vibrio cholerae 0.937 | [2] 0.984 | P. vulgatus RND KO 0.96 | P. vulgatus WT 0.941 | [3] 1.01 | [4] 0.983

NC[C@H]1O[C@H](O[C@H]2[C@H](O)[C@@H](O[C@H]3O[C@H](CO)[C@@H](O)[C@H](N)[C@H]3O)[C@H](N)C[C@@H]2N)[C@H](N)C[C@@H]1O [Tobramycin]
active: [1] 0.888 | Shigella flexneri 0.794 | [2] 0.107
inactive: Vibrio cholerae 0.97 | P. vulgatus RND KO 1.03 | P. vulgatus WT 1.05 | [3] 0.969 | [4] 0.995

CC(=O)O[C@H]1C(=O)[C@@]2(C)[C@H]([C@H](OC(=O)c3ccccc3)[C@]3(O)C[C@H](OC(=O)[C@H](O)[C@@H](NC(=O)c4ccccc4)c4ccccc4)C(C)=C1C3(C)C)[C@]1(OC(C)=O)CO[C@@H]1C[C@@H]2O [Paclitaxel]
inactive: [1] 1.02 | Shigella flexneri 1.01 | Vibrio cholerae 1.02 | [2] 0.998 | P. vulgatus RND KO 0.881 | P. vulgatus WT 0.8 | [3] 1.01 | [4] 1.02

C[C@@H]1C[C@H]2[C@@H]3CCC4=CC(=O)C=C[C@]4(C)[C@@]3(Cl)[C@@H](O)C[C@]2(C)[C@@]1(OC(=O)c1ccco1)C(=O)CCl [Mometasone furoate]
inactive: [1] 1.02 | Shigella flexneri 1.07 | Vibrio cholerae 1.01 | [2] 1.03 | P. vulgatus RND KO 1.04 | P. vulgatus WT 1.06 | [3] 1.01 | [4] 0.991

CNC[C@H](O)[C@@H](O)[C@H](O)[C@H](O)CO [Meglumine]
inactive: [1] 1.02 | Shigella flexneri 1 | Vibrio cholerae 1.04 | [2] 0.984 | P. vulgatus RND KO 1.01 | P. vulgatus WT 1.04 | [3] 1.01 | [4] 1

COc1ccccc1O [Guaiacol]
inactive: [1] 0.991 | Shigella flexneri 0.976 | Vibrio cholerae 0.992 | [2] 0.999 | P. vulgatus RND KO 0.99 | P. vulgatus WT 1 | [3] 0.997 | [4] 1

CCCCc1oc2ccccc2c1C(=O)c1cc(I)c(OCCN(CC)CC)c(I)c1 [Amiodarone hydrochloride]
inactive: [1] 0.999 | Shigella flexneri 1.04 | Vibrio cholerae 1 | [2] 1.02 | P. vulgatus RND KO 1.02 | P. vulgatus WT 1.06 | [3] 1.04 | [4] 1.02
